# Source: PubChem BioAssay
# Calls of active or inactive are those of the source.
# Legend:
# Albumin (Bos taurus) = Albumin (Bos taurus) (UniProt P02769); assay: compounds binding labelled BSA control protein – biochemical, small-molecule microarray, Alexa647 label, 635/667 nm fluorescence, artefact control for SMM control protein annotation, profiling panel (AID 1118); settings: BSA-A647 binding, fluorescence 635 nm, higher = more signal;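 note: score merges 667 nm emission intensity and signal-to-noise per printed compound spot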
# Chain of Albumin (Bos taurus) (P02769 whole entry, looked up): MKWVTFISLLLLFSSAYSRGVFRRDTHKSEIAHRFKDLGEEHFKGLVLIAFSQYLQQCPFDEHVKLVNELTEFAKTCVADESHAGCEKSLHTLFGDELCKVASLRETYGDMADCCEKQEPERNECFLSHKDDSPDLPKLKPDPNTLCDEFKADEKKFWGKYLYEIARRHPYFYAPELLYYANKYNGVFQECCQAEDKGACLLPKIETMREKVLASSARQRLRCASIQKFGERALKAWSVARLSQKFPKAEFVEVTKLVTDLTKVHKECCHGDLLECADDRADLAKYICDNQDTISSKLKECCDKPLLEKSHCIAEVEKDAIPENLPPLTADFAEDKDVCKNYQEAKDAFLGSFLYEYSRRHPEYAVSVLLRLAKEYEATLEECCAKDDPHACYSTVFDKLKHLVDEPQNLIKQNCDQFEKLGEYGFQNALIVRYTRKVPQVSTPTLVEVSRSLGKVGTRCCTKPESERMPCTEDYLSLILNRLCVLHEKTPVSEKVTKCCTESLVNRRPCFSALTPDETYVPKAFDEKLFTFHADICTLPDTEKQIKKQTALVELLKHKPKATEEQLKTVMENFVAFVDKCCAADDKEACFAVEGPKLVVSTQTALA
# [1] = probe aXIP binding to arrayed compounds – biochemical, NeuroSMM set, 635/667 nm fluorescence, primary screen (AID 1119); settings: small-molecule microarray, higher = more signal, called active from +8 up or from −8 down;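 note: probe is the protein aXip251-270 applied at 1 µg/mL to compound-printed slides; binding of probe to printed compounds measured as 667 nm fluorescence plus signal to noise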
# [2] = probe aNOTCH3 binding on compound microarray – biochemical, small-molecule microarray, 635/667 nm fluorescence, primary screen (AID 1120); settings: higher = more signal;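 note: probe is a biotin-tagged antibody raised against NOTCH3 rather than NOTCH3 protein; score merges spot fluorescence near 667 nm with spot signal to noise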
# [3] = probe aNOTCH2 binding on compound microarray – biochemical, small-molecule microarray, 635/667 nm fluorescence, primary screen (AID 1121); settings: higher = more signal;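 note: score merges feature fluorescence read at 667 nm with its signal to noise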
# [4] = target: Carbonic anhydrase 2 (Homo sapiens) (UniProt P00918); assay: compounds binding carbonic anhydrase 2 – biochemical, small-molecule microarray, Alexa647-labelled CAII, profiling panel (AID 1122); settings: CAII-A647 binding fluorescence, higher = more signal
# [5] = COS7 lysate on small-molecule microarray, probe aHis, 635 nm (AID 1123); settings: COS7 cell lysate, fluorescence, higher = more signal;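 note: z-score combines 667nm fluorescence intensity with signal-to-noise per printed compound spot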
# [6] = probe aLAP1 signal on lysate-treated microarray – cell lysate, small-molecule microarray, COS7 lysate, primary screen (AID 1124); settings: probe aLAP1, fluorescence, higher = more signal;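 note: lysate comes from COS7 cells expressing LAP1 and is applied at 0.3 µg/mL; score merges spot fluorescence near 667 nm with signal-to-noise over triplicate slides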
# Sam68 (KHDRBS1) = assay: compounds binding KHDRBS1 protein – biochemical, small-molecule microarray, 635 nm fluorescence, primary screen (AID 1125); settings: higher = more signal;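 note: score merges 667 nm channel intensity with signal to noise over triplicate slides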
# [7] = tested on: Chordin-like protein 2 (CHRDL2); assay: compounds binding chordin-like 2 – biochemical, small-molecule microarray, 635 nm fluorescence, primary screen (AID 1126); settings: fluorescence 635 nm, higher = more signal;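 note: printed compound slides probed with Chrdl2 protein at 4 µg/mL for 1 h at 4 C; score merges 667 nm emission intensity with signal to noise over three replicate slides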
# [8] = target: Concanavalin-A (Canavalia ensiformis) (UniProt P02866); assay: compounds binding concanavalin A lectin – biochemical, small-molecule microarray, Alexa647 label, 635 nm, artefact control for SMM control protein annotation, primary screen (AID 1127); settings: ConA-A647 binding fluorescence, higher = more signal;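 note: z combines 667 nm emission intensity with signal-to-noise across three replicate slides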
# Chain of Concanavalin-A (Canavalia ensiformis) (P02866 whole entry, looked up): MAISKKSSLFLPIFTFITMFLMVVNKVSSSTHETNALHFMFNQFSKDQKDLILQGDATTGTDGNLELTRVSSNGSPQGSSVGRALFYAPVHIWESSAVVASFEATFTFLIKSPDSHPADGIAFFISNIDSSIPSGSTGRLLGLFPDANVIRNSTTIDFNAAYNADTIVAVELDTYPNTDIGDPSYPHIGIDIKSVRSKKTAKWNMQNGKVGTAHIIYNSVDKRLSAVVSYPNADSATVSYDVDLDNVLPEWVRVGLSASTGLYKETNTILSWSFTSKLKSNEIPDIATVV
# [9] = compounds binding Alexa647 anti-His antibody – biochemical, small-molecule microarray, 635 nm fluorescence, artefact control for SMM control protein annotation, primary screen (AID 1128); settings: higher = more signal;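 note: score merges feature fluorescence with signal-to-noise for each printed compound spot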
# [10] = tested on: Human papillomavirus type 1a E7 protein (residues 1-88); assay: HPV1a E7 small-molecule binders, primary screen, biochemical, small-molecule microarray, residues 1-88, 635 nm (AID 1129); settings: small-molecule microarray binding, fluorescence 635 nm; higher = more signal
# [11] = target: Focal adhesion kinase 1 (Homo sapiens) (UniProt Q05397); assay: PTK2 protein binding on printed compound slides – biochemical, small-molecule microarray, 635/667 nm fluorescence, BSA, DTT, primary screen (AID 1130); settings: 635 nm fluorescence, higher = more signal;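 note: composite of spot emission at 667 nm and signal to noise over triplicate slides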
# Chain of Focal adhesion kinase 1 (Homo sapiens) (Q05397 whole entry, looked up): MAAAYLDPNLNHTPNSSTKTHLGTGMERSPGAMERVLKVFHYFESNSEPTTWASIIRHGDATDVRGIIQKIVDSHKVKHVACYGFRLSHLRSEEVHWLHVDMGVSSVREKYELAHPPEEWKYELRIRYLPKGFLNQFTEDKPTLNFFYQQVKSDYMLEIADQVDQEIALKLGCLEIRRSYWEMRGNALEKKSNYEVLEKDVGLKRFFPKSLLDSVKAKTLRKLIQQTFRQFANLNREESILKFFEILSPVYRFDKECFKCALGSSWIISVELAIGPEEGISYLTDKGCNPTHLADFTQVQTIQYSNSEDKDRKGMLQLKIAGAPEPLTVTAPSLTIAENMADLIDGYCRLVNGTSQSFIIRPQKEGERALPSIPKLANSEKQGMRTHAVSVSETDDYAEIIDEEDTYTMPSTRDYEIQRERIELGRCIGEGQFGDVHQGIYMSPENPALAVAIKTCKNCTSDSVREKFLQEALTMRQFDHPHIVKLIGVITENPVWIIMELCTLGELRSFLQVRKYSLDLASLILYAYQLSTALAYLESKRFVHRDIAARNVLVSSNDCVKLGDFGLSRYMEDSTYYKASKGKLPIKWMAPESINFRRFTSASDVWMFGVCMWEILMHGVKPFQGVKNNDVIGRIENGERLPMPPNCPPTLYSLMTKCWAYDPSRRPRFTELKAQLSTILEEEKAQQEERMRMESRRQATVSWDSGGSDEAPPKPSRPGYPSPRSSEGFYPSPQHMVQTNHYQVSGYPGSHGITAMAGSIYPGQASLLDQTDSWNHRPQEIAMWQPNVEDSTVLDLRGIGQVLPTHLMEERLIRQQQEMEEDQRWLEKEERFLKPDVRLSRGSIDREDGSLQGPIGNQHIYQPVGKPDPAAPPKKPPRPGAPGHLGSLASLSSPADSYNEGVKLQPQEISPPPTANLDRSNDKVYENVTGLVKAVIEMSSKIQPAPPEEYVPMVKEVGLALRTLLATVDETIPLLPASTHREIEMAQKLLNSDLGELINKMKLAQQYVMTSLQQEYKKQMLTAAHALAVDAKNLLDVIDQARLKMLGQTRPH
# [12] = tested on: Fibrinogen (Alexa647-labelled); assay: Alexa647-fibrinogen binding to printed small molecules – biochemical, small-molecule microarray, 635/667 nm fluorescence, artefact control for SMM control-protein annotation, profiling panel (AID 1131); settings: fibrinogen-A647 binding fluorescence, higher = more signal;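 note: z-score merges 667 nm fluorescence with per-spot signal-to-noise over triplicate slides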
# [13] = target: Follistatin (Homo sapiens) (UniProt P19883); assay: FST protein binding to printed compounds – biochemical, small-molecule microarray, 635/667 nm fluorescence, primary screen (AID 1132); settings: 635 nm fluorescence, higher = more signal
# Chain of Follistatin (Homo sapiens) (P19883 whole entry, looked up): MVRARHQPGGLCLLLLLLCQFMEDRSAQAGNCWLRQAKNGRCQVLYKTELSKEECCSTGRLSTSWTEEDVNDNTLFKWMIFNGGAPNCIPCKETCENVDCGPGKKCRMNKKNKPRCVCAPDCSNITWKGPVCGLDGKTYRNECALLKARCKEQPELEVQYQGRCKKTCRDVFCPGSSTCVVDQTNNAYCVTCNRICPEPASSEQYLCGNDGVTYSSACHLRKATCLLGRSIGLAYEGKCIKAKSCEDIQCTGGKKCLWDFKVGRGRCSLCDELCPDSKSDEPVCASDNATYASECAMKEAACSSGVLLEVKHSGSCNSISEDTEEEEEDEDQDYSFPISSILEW
# [14] = target: Fibroblast growth factor 2 (Homo sapiens) (UniProt P09038); assay: basic fibroblast growth factor binding to printed compounds – biochemical, small-molecule microarray, 635/667 nm fluorescence, primary screen (AID 1133); settings: FGF2, fluorescence 635/667, higher = more signal
# Chain of Fibroblast growth factor 2 (Homo sapiens) (P09038 whole entry, looked up): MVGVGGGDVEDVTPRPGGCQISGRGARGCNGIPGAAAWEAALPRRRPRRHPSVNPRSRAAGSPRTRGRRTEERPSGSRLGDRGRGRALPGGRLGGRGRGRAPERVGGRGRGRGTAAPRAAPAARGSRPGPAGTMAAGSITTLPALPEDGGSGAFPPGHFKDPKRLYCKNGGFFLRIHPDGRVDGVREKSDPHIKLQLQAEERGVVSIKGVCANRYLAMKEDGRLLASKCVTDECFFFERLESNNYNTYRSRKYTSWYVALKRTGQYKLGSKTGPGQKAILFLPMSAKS
# [15] = JC-1 mitochondrial potential readout, lung cancer cells – cell-based, A549, JC-1 fluorescence, basal, 24 h, 100 nL, profiling panel (AID 1138); settings: higher = more signal;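 note: A549 lung adenocarcinoma cells under basal conditions with no added stimulus; test concentration not given here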
# Lefty1 = Lefty1 protein binding to printed compounds – biochemical, small-molecule microarray, 635/667 nm fluorescence, primary screen (AID 1139); settings: fluorescence 635/667, higher = more signal
# [16] = tested on: wheat germ agglutinin (Triticum aestivum), Alexa647-labelled; assay: Alexa647-WGA lectin binding to printed small molecules – biochemical, small-molecule microarray, 635/667 nm fluorescence, artefact control for SMM control-protein annotation, profiling panel (AID 1140); settings: WGA-A647 binding, 635 nm fluorescence, higher = more signal;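 note: score merges 667 nm feature emission with signal to noise over triplicate slides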
# [17] = target: Luciferin 4-monooxygenase (Photinus pyralis) (UniProt P08659); assay: inhibition of purified Photinus pyralis luciferase – biochemical, luminescence, purified enzyme, 2006 set, primary screen (AID 1141); settings: purified firefly luciferase, SteadyGlo luminescence, 30 min; higher = more signal, called active from +8 up or from −8 down;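 note: cell-free assay with purified firefly luciferase at 100 ng per well in PBS; test concentration not given here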
# Chain of Luciferin 4-monooxygenase (Photinus pyralis) (P08659 whole entry, looked up): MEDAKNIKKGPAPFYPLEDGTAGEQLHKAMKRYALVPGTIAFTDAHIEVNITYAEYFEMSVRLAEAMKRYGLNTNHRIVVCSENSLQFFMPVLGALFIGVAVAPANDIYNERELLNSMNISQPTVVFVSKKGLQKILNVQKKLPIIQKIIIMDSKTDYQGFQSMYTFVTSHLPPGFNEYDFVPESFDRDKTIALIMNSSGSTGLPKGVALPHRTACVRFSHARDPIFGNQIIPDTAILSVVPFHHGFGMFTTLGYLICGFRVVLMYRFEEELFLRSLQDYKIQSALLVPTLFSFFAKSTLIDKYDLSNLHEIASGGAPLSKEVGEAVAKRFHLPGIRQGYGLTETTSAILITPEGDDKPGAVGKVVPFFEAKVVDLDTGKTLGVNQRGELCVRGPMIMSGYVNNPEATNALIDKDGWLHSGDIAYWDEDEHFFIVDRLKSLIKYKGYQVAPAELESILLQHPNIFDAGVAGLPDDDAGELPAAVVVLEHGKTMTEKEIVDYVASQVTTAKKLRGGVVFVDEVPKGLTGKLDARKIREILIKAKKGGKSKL
SMILES,composite z-score (Albumin (Bos taurus)),composite Z-score [1],composite z-score [2],composite z-score [3],composite z-score [4],composite z-score [5],composite z-score [6],composite z-score (Sam68 (KHDRBS1)),composite z-score [7],composite z-score [8],composite z-score [9],composite z-score [10],composite z-score [11],composite z-score [12],composite z-score [13],composite z-score [14],z-score [15],composite z-score (Lefty1),composite z-score [16],z-score [17]
CCCC[C@@H]1C[C@H]1[C@@H](NC(=O)c1ccco1)c1ccc(-c2ccccc2)cc1,0.0697,0.572 (inactive),0.0155,0.0474,0.344,-0.66,-0.305,0.325,-0.33,0.163,0.633,0.665,0.218,-0.275,0.038,-0.199,-1.12,-0.0072,0.124,1.01 (inactive)
C=CC[C@]1(C(=O)NCCCOC)N=C(c2ccc(OCCCO)cc2)O[C@H]1c1ccccc1CN=[N+]=[N-],0.782,0.571 (inactive),0.119,-0.0013,0.748,2.59,0.298,1.14,-0.257,0.983,2.44,1.23,0.932,1,1.14,0.564,2.04,-0.0763,0.934,-0.529 (inactive)
C=CCOC(=O)[C@@H]1[C@H]2C(=O)O[C@H](c3ccccc3)[C@H](c3ccccc3)N2[C@H](c2ccc(OCCOC(=O)[C@@H]3C[C@@H]4C(=O)NCC(=O)N4[C@@H]3c3ccc(O)cc3)cc2)[C@@]12C(=O)Nc1ccc(I)cc12,0.471,-0.666 (inactive),-0.0879,-0.108,0.617,1.04,-0.143,1.31,1.03,1.19,1.88,1.21,0.823,0.342,1.36,1.27,-1.73,0.734,0.86,0.401 (inactive)
Cc1ccc(S[C@]2(C(=O)O)CC(=O)N(C(C)C)[C@@H]2c2ccc(CO)cc2I)cc1,0.162,0.556 (inactive),0.208,0.164,0.566,1.99,0.73,0.784,-0.17,1.03,3.36,0.476,0.929,0.432,1.12,0.253,1.33,-0.176,0.939,-2.26 (inactive)
COC(=O)[C@@]1(Cc2ccccc2)[C@H]2c3cc(C(=O)N(C)C)n(Cc4ccsc4Br)c3C[C@H]2CN1C(=O)c1ccccc1,0.928,-0.502 (inactive),0.501,-0.0597,0.586,2.66,-0.0415,1.21,-1.03,0.883,1.18,1.24,0.483,0.834,0.797,-0.535,1.04,-0.143,0.948,0.78 (inactive)
CC(=O)NCCCC[C@@H]1NC(=O)[C@@H]2C[C@H](C(=O)NCCCCCNC(=O)CS)[C@H](c3cccc(OCCO)c3)N2C1=O,-0.0839,0.648 (inactive),-0.205,-0.159,-0.0086,-0.0704,-0.0909,0.254,1.05,0.241,2,-0.516,-0.612,-1.07,1.32,0.94,-0.763,1.1,0.0847,-0.125 (inactive)
Cc1ccc(S[C@]2(C(=O)NCCCN(C)C)CC(=O)N(Cc3cc(C(F)(F)F)cc(C(F)(F)F)c3)[C@@H]2c2ccc(CO)cc2I)cc1,-0.39,-0.86 (inactive),0.462,-0.0492,0.773,0.961,0.135,0.375,-0.395,-1.79,0.336,-0.77,-0.0785,-0.604,-0.816,-0.862,0.197,-0.536,0.0799,0.828 (inactive)
O=C(NCCN1CCOCC1)[C@@H]1c2ccccc2C(=O)N(C2CCCCC2)[C@H]1c1ccc(CO)cc1,0.349,-0.118 (inactive),-0.154,-0.147,0.625,1.29,-0.0871,0.68,-1.08,0.31,0.166,0.0657,-0.0962,0.74,0.0603,-0.59,2.27,-0.0981,-0.403,-0.293 (inactive)
COCCOC(=O)N1C(=O)[C@@]2(c3cc(C#Cc4ccc(OC)cc4)ccc31)[C@H](c1ccccc1OCCO)N1[C@H](c3ccccc3)[C@H](c3ccccc3)OC(=O)[C@H]1[C@@H]2C(=O)NC[C@H](O)c1ccccc1,-0.0206,-0.112 (inactive),0.156,-0.115,0.528,1.6,0.618,1.29,0.711,0.999,0.992,1.24,0.824,0.782,1.33,1.6,-0.922,1.16,0.889,0.385 (inactive)
N#Cc1ccc(NN2C(C(O)C(c3ccccc3)c3ccccc3)C=CC3C(=O)N(c4ccccc4)C(=O)C32)cc1 (stereo not given),0.983,-0.442 (inactive),0.673,0.11,0.407,2.95,-0.0751,1.3,-0.558,1.17,0.238,1.26,0.545,1.01,0.337,-0.469,1.49,-0.0452,1.4,0.523 (inactive)
CC(C)NC(=O)[C@@]1(C)c2ccccc2C(=O)N(Cc2cc(C(F)(F)F)cc(C(F)(F)F)c2)[C@H]1c1ccc(CO)cc1,-0.47,-0.0197 (inactive),-0.165,-0.123,0.689,2.07,-0.208,0.784,-1.39,0.0957,-0.229,0.272,0.0662,-0.285,-0.101,-0.741,1.21,-0.146,-0.568,-0.734 (inactive)
C=CCOC(=O)[C@H]1[C@@H]2C(=O)O[C@@H](c3ccccc3)[C@@H](c3ccccc3)N2[C@@H](c2ccc(OCCOC(=O)[C@H]3C[C@H]4C(=O)N[C@@H](CCCC[N+](C)(C)C)C(=O)N4[C@H]3c3ccc(O)cc3)cc2)[C@]12C(=O)Nc1ccc(I)cc12,-0.763,1.88 (inactive),0.191,0.0482,-0.141,0.502,-0.432,1.11,1.11,0.401,1.24,1.08,0.38,-0.154,1.38,1.14,0.694,1.27,0.0577,-0.666 (inactive)
NC(=O)NCC#Cc1ccc2c(c1)[C@]1(C(=O)N2)[C@H](C(=O)Nc2nc3ccccc3s2)[C@H]2C(=O)O[C@H](c3ccccc3)[C@H](c3ccccc3)N2[C@@H]1c1ccccc1OCCO,0.46,1.24 (inactive),1.1,0.0196,0.39,2.83,1.14,1.18,0.277,1.08,0.678,0.759,0.997,0.764,1.22,0.624,-2.46,1.34,1.1,-0.921 (inactive)
CC(C)NC(=O)[C@@]1(c2ccc([N+](=O)[O-])cc2)CC(=O)N(C2CCCCC2)[C@@H]1c1ccc(CO)cc1I,0.0092,0.691 (inactive),-0.0647,0.083,0.421,1.27,0.321,0.93,-0.589,0.347,-0.0568,1.15,0.52,-0.517,-0.315,-0.331,2.97,-0.491,-0.0784,-1.11 (inactive)
COc1ccc([Si](C)(C)[C@H]2[C@H](CC(=O)N3Cc4ccccc4C[C@H]3CO)O[C@@]3(C(=O)N(Cc4cccc(N5CCC5=O)c4)c4ccccc43)[C@@H]2C)cc1,-0.606,0.923 (inactive),-0.0003,-0.14,0.584,1.4,0.0972,1.2,1.21,0.64,0.322,1.19,0.527,0.135,1.33,1.47,0.526,1.22,0.107,-0.796 (inactive)
COc1cc(NN2C(C(O)c3ccco3)C=CC3C(=O)N(c4ccccc4)C(=O)C32)cc(OC)c1OC (stereo not given),0.877,0.32 (inactive),-0.0328,-0.139,0.574,1.13,0.166,0.203,-0.776,0.498,0.284,1.06,0.21,-0.0129,0.363,-0.132,-0.16,0.199,0.0464,-2.51 (inactive)
COc1cc2c(cc1OC)CN(C(=O)[C@@H]1[C@H]3C(=O)O[C@H](c4ccccc4)[C@H](c4ccccc4)N3[C@H](c3ccc(O)cc3)[C@@]13C(=O)Nc1ccccc13)CC2,0.551,0.799 (inactive),-0.0647,-0.117,0.622,1.74,0.169,0.751,0.257,1.13,0.948,1.21,0.684,0.962,0.421,0.246,-0.379,0.259,0.965,0.81 (inactive)
